Hits are enriched below; roughly 7.3% of the tested compounds scored in any of these assays.
FLuc modulator = inhibits or activates purified firefly luciferase, miR-21 counter-screen | P08659 | purified FLuc, Km substrates, luminescence inhibition | Potency, µM (highest dose often 57.5 µM), for inactives: at the top dose activity change, negative = inhibition, most hits filed as inhibitors | 360,000 tested, 6.9% active | AID 588342;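 also: plate controls were vehicle for no effect and reference inhibitor for full effect; nearly all actives have a fitted effect of over 55% in size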
Target sequence (P08659 whole entry, looked up): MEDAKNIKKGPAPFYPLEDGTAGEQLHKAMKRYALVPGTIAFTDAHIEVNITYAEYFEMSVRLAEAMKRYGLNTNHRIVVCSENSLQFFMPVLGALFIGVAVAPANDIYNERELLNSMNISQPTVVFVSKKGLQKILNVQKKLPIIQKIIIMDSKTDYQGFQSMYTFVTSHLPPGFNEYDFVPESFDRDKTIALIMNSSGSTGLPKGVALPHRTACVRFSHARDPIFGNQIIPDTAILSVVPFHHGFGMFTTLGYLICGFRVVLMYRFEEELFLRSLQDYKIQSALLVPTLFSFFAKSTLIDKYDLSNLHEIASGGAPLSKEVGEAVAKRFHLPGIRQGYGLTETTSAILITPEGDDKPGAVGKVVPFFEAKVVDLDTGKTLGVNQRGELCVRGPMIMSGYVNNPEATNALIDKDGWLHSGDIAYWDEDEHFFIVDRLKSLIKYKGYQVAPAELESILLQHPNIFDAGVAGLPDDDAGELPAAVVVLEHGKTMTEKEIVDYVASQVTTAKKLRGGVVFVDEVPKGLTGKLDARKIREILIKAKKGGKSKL
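Biochemical qHTS of compounds, final roughly 60 µM downward over six points, against 10 nM purified firefly luciferase using Km concentrations of substrates (10 uM D-luciferin, 10 uM ATP) in Tris acetate pH 7.5 buffer; luminescence output.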
ELG1 genotox = genotoxicity induction in ELG1-luciferase HEK293T cells. Potency, µM (titrated, usually from 46 µM), inactives show top-dose activity change, positive = activation, actives largely listed as activators. HEK293T ELG1-luciferase reporter, luminescence, 16 h. 330,000 tested, 1.3% active; also: % of control where 0% means no effect; nearly all actives have a fitted effect of over 60% in size
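Genotoxic stress is detected as increased luminescence from luciferase-tagged ELG1 in HEK293T cells, measured with ONE-Glo after a 16 hr treatment at 37 °C.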
SMN2 splice enh = enhancers of SMN2 splice variant expression; HEK293 SMN2-luciferase splicing reporter, luminescence, 30-36 h; Potency, µM (series often up to 46.1 µM), for the others: at the highest dose activity change, positive = activation, most hits filed as activators; 210,000 tested, 2.8% active; AID 1458; also: % of control where 0% means no effect; nearly all actives have a fitted effect of over 55% in size
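qHTS luciferase splicing reporter: luminescence rises when SMN2 exon 7 is included in transfected HEK293 cells. Compound exposure lasted 30-36 h at 37C, with 4.5 mM final sodium butyrate as control, followed by a ONE-Glo read.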
uPA surface inh = inhibitors of cell surface uPA generation; cell surface uPA generation assay, qHTS; Potency, µM (doses to about 38.3 µM), inactives show at the top dose activity change, negative = inhibition, usual class: inhibitors; 330,000 tested, 0.31% active; AID 540303; active = well fitted inhibition curve with a large enough effect; inconclusive = small, poorly fitted or top-dose-only effect; inactive = no such curve, though single readings can be large or run the other way; tested in mouse RAW 264.7 cells; also: % is scaled to controls: 0 for no effect and ±100 for the full control effect; nearly all actives have a fitted effect of over 55% in size
Rab9 prom act = activators of Rab9 promoter. 320,000 tested, 2.8% active. Huh7 Rab9 promoter-luciferase reporter, luminescence, 24 h. AID 485297. Potency, µM (titrated, usually from 9.22 µM), for inactives: top-dose activation, negative = inhibition, usual class: activators; also: % of control where 0% means no effect; nearly all actives have a fitted effect of over 60% in size
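Quantitative HTS format; Huh7 Rab9-luciferase reporter cells (1500/well) receive compound 2 h post-plating, incubate 24 h at 37 °C, then get luciferase reagent for 10 min before luminescence reading.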
NPC1 promoter act = activates the NPC1 promoter | Potency, µM (series often up to 9.22 µM), for inactives: at the highest dose activation, usual class: activators | Huh7 NPC1 promoter luciferase reporter, 24 h | 320,000 tested, 2.4% active; also: % of control where 0% means no effect; nearly all actives have a fitted effect of over 60% in size
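Compounds in DMSO were transferred onto Huh7 NPC1-luciferase reporter cells pre-incubated 2 h; after 24 h at 37 °C, Amplite reagent was dispensed and luminescence recorded 10 min later.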
Numbers without * were called inactive; ? = inconclusive; / = no result given; [ ] = dose if it differs, or a comment. Unless noted, calls follow the shape of the dose curve; as a rule, active = well fitted curve in the direction sought with a large enough effect; inconclusive = small, poorly fitted or top-dose-only effect, or another doubt; inactive = no such curve, though single readings can be large; an effect the other way counts as inactive or inconclusive. Potency is read from the fitted curve at half-maximal effect.

SMILES	FLuc modulator	ELG1 genotox	SMN2 splice enh	uPA surface inh	Rab9 prom act	NPC1 promoter act
Cc1cc(C)nc(NN2C(=O)/C(=C/c3ccccc3)SC2=S)n1	-1%	1%	-14%	10%	2%	1%
N=c1occ(C(=O)c2cc(F)ccc2O)cc1C(=O)NC1CCCCC1	?	1%	-11%	-1%	-1%	4%
COc1ccccc1CN1CC(C(=O)N2CCCCO2)CCC1=O (configuration not stated)	?	?	/	-2%	?	26%
CC(=O)c1cccc(NC(=O)C(Cc2ccccc2)NS(=O)(=O)c2ccc(Br)s2)c1 (configuration not stated)	7%	/	-7%	/	/	/
COc1ccccc1Nc1nc(-c2cccc([N+](=O)[O-])c2)cs1	?	10%	/	?	?	27%
NCC1OC(n2cnc3c(=O)[nH]c(N)nc32)C(O)C1O (configuration not stated)	/	/	2%	/	/	/
c1ccc(-c2ccc(OCCCn3cncn3)cc2)cc1	17µM*	?	-7%	4%	22%	26%
COc1ccc(NC(=O)n2ncc3cc(Cl)ccc32)cc1OC	?	?	/	2%	3.5µM*	?
COc1cccc(-c2cc(C(=O)N/N=C/c3ccco3)c3ccccc3n2)c1	3.4µM*	1%	/	-8%	1%	-1%
Cc1cccc(N2CCN(C(=O)NC(C)c3ccc(F)c(F)c3)CC2)c1C (configuration not stated)	2%	-3%	/	3%	-1%	-2%
Cc1ccc2nc(-c3cccnc3)oc2c1	8.5µM*	?	?	-5%	1.3µM*	?
O=C(COc1ccccc1)c1cn(CC(=O)N2CCCC2)c2ccccc12	21µM*	1%	-8%	0%	-2%	-1%
CCN(CC)c1nn2c(=O)c(C(=O)NCc3ccc(N(C)C)cc3)cnc2s1	-2%	/	/	/	/	/
CCC(=O)Nc1cccc(-c2cnc3ccccc3n2)c1	19µM*	?	19%	1%	?	?
CCCCNC(=O)CCCn1c(=O)c2ccccc2n(Cc2ccccc2C)c1=O	-2%	/	-6%	/	/	/
NC(=O)c1ccccc1N/C=C/C(=O)c1cccs1	2.7µM*	2.1µM*	7.1µM*	-11%	0.89µM*	1.8µM*
COc1cccc(Nc2nc(-c3sc(C)nc3C)cs2)c1	19µM*	14%	/	8%	26%	24%
O=C(N/N=C/c1cc(Br)cc(Br)c1O)c1ccncc1	-18%	?	-41%	-15%	-28%	-32%
Cc1ccc(OCCCCn2nnc3sc4c(c3c2=O)CCCC4)cc1	-9%	/	2%	/	/	/
C=CCn1c(C)cc(C(=O)COC(=O)CNC(=O)c2ccccc2)c1C	13µM*	14%	-23%	-2%	-6%	-1%
CC(=O)Oc1ccc2c(=O)c(-c3ccccc3)coc2c1	13µM*	0%	25µM*	1%	?	?
Cc1ccc(C(=O)NCCOc2ccc(Cl)cc2)cc1	24µM*	?	/	4%	18%	?
CC(C)Oc1ccc(C(=O)N2CCN(CCc3ccccn3)CC2)cc1	-1%	/	/	/	/	/
CCn1cc(CCC(=O)NC2CCCC2)c2ccccc21	1%	-2%	/	2%	10%	-1%
COc1cccc(-c2nc(-c3ccc(NC(=O)Cc4ccccc4OC)cc3)no2)c1	?	-18%	15%	-2%	-6%	0%
SMILES	FLuc modulator	ELG1 genotox	SMN2 splice enh	uPA surface inh	Rab9 prom act	NPC1 promoter act
Cc1ccc(N(C)S(=O)(=O)c2ccc3[nH]c(=O)ccc3c2)cc1	8.5µM*	/	/	/	/	/
CN(Cc1ccccc1)Cc1c(F)cccc1F	15%	-5%	1.4µM*	/	-4%	-2%
Cc1ccc(S(=O)(=O)NCCc2nnc3ccc(SCc4cccc(F)c4)nn23)cc1	5%	/	/	/	/	/
Fc1ccc(-c2nnc(-c3ccc(Cl)cc3)o2)cc1	2.7µM*	6.5µM*	?	/	0.79µM*	2µM*
COc1cccc(NC(=O)CC(=O)c2ccc([N+](=O)[O-])cc2)c1	2.1µM*	8%	/	?	3%[1.84 µM]	?
O=C(NCC1CCCO1)c1ccc(/C=N/O)nc1 (configuration not stated)	5%	1%	3%	-1%	-9%	0%
COC(=O)c1cc(O)cc(OC)c1C(=O)c1c(O)cc(C)cc1O	4%	3%	/	-18%	1%	-1%
CC(=O)N1N=C(c2ccccc2)CC1c1cn(C)c2ccccc12 (configuration not stated)	19µM*	?	14%	9%	-5%	-1%
Clc1ccccc1OCc1nnc(-c2ccccc2)o1	11µM*	?	16µM*	-13%	3.5µM*	2.5µM*
Cc1ccc(C)n1-c1nnc(N2CCC(C(=O)Nc3ccccc3Br)CC2)s1	3%	/	-8%	/	/	/
N/C(=N\OC(=O)c1ccc(Cl)c(Cl)c1)c1cccnc1	8.5µM*	11%	-3%	2%	10%	13%
CCN(CC)c1sc(S(=O)(=O)c2ccccc2)nc1S(=O)(=O)c1ccc(C)cc1	-2%	/	4%	/	/	/
O=C(Nc1cccc(F)c1)N1CCCC2(CCN(C(=O)c3cnccn3)CC2)C1	/	/	-1%	/	/	/
O=C(CSc1oc(-c2ccc(F)cc2)nc1S(=O)(=O)c1ccccc1)NC1CCCCC1	1%	/	2%	/	/	/
Cc1c(C(=O)NCc2ccc(F)cc2)sc2nc3n(c(=O)c12)CCC3	-8%	/	/	/	/	/
O=S1(=O)N=C(N2CCOCC2)c2ccccc21	7%	-1%	-4%	3%	1%	4%
CC(=O)c1cccc(NC(=O)C(C)n2c(=O)cc(-c3ccccc3)c3c(C)nn(C)c32)c1 (configuration not stated)	-14%	/	/	/	/	/
COc1ccc2c(c1)c1c(c(=O)n(-c3ccccc3)c(=O)n1CC(=O)Nc1ccc(C)c(C)c1)n2C	-4%	/	/	/	/	/
Cc1ccc2c(CN(C)Cc3ccccc3)cc(=O)oc2c1C	15µM*	10%	/	-5%	?	?
COc1ccc(C2=C(Nc3ccc(Br)c(C)c3)c3ccccc3C2=O)cc1	-1%	/	-15%	/	/	/
N/C(=N\OC(=O)c1cccc([N+](=O)[O-])c1)c1ccccn1	5.4µM*	-16%	14µM*	-14%	3.5µM*	?
CCOC(=O)c1c(NC(C)=O)c2c3c(sc2n1Cc1nc(-c2ccccc2Cl)oc1C)CCCC3	-7%	/	-6%	/	/	/
CC(=O)Nc1ccc(NC(=O)c2ccccc2F)cc1	?	?	?	3%	-6%[1.84 µM]	16%
Cc1ccc(OCc2cc(=O)n3ccsc3n2)c(NC(=O)c2ccco2)c1	-4%	/	/	/	/	/
Cc1ccc(-c2nc3ccccc3o2)cc1NC(=O)c1ccc2c(c1)OCO2	?	7.3µM*	/	6%	-4%	?

Screening results: PubChem, National Center for Advancing Translational Sciences (NCATS)
